From PubChem BioAssay
Calls of active or inactive are those of the source. Unless noted, how the calls were made is not given here.

Experiments:
[1] = A549 cell viability effects, profiling panel, calcein-AM fluorescence, 48 h, basal (AID 1162); settings: higher = more signal; further: test concentration not given here
[2] = adipocyte viability effects, profiling panel, cell-based, 3T3-L1 adipocytes, calcein-AM fluorescence, 48 h, basal (AID 1163); settings: 3T3-L1 adipocytes viability, higher = more signal; further: test concentration not given here
[3] = HepG2 cell viability effects, profiling panel, calcein-AM fluorescence, 48 h, basal (AID 1164); settings: higher = more signal; further: test concentration not given here
[4] = MM1S cell viability effects, profiling panel, calcein-AM fluorescence, 48 h, basal (AID 1165); settings: higher = more signal;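 further: viability of MM1S multiple myeloma cells under basal unstimulated conditions; test concentration not given here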
[5] = basal RPMI8226 viability, no added stimulus, profiling panel, cell-based, calcein-AM fluorescence, 48 h, PK04 Diversity Set (AID 1166); settings: RPMI8226 myeloma viability, higher = more signal;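 further: cells grown under basal conditions without added stimulus; test concentration not given here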
[6] = basal HepG2 mitochondrial membrane potential changes, profiling panel, cell-based, JC-1 fluorescence, 24 h, 100 nL compound (AID 1167); settings: higher = more signal; further: test concentration not given here
[7] = basal 3T3-L1 adipocyte mitochondrial potential changes, profiling panel, cell-based, JC-1 fluorescence, 3T3-L1 adipocytes, 24 h, 100 nL compound (AID 1168); settings: JC-1 mitochondrial fluorescence, higher = more signal, called active from +8 up or from −8 down; further: test concentration not given here
[8] = basal RPMI8226 mitochondrial membrane potential changes, profiling panel, cell-based, JC-1 fluorescence, 24 h, 100 nL compound (AID 1169); settings: RPMI8226 myeloma, JC-1 mitochondrial potential fluorescence, higher = more signal; further: test concentration not given here
[9] = basal MM1S mitochondrial membrane potential changes, profiling panel, cell-based, JC-1 fluorescence, 24 h, 100 nL compound (AID 1170); settings: higher = more signal; further: test concentration not given here
[10] = A549 lung cancer cell viability effects, profiling panel, resazurin fluorescence, 24 h, PK04 Diversity Set (AID 1171); settings: higher = more signal, called active from +8 up or from −8 down; further: test concentration not given here
[11] = HepG2 liver cancer cell viability effects, profiling panel, resazurin fluorescence, 24 h, PK04 Diversity Set (AID 1172); settings: higher = more signal; further: test concentration not given here
[12] = basal S. cerevisiae growth modulation, no modifier, primary screen, OD600, strain BY4716, 24 h, basal condition (AID 1173); settings: OD600, 24 h, higher = more signal, called active from +8 up or from −8 down
[13] = MM1S myeloma cell viability, profiling panel, resazurin fluorescence, basal, 24 h, PK04 Diversity Set (AID 1174); settings: higher = more signal, called active from +8 up or from −8 down;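 further: MM1S multiple myeloma cell line; test concentration not given here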
[14] = target: Dihydroorotate dehydrogenase (quinone), mitochondrial (Plasmodium falciparum (isolate 3D7)) (UniProt Q08210); test: PfDHODH enzyme inhibitors, primary screen, biochemical, C-terminal His tag, absorbance 600 nm (AID 1175); settings: DCIP absorbance 600 nm, higher = more signal, called active from +8 up or from −8 down;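 further: recombinant parasite enzyme with a five histidine tag at its C terminus; test concentration not given here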
Dihydroorotate dehydrogenase (quinone), mitochondrial (Plasmodium falciparum (isolate 3D7)), sequence (Q08210 whole entry, looked up): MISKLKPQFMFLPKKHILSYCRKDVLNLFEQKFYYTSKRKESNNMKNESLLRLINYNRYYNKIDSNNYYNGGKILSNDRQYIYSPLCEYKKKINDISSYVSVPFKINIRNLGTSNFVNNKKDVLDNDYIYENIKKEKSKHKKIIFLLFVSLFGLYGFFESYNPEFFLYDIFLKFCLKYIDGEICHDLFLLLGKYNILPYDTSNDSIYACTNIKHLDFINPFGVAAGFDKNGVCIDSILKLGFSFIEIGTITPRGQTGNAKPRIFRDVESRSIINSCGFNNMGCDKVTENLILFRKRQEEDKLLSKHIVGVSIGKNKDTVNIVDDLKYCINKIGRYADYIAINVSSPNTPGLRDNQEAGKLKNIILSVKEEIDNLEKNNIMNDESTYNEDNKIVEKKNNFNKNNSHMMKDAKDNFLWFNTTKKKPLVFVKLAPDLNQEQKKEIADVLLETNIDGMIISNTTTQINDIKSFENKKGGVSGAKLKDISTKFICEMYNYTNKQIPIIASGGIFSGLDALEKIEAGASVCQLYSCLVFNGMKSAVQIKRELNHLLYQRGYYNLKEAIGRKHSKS

[15] = P. aeruginosa biofilm formation inhibitors, primary screen, strain PAO1, LB-PBS medium, absorbance 600 nm (AID 1176); further: test concentration not given here; settings: P. aeruginosa PAO1 growth/biofilm, A600, 12 h; higher = more signal
[16] = S. cerevisiae RM11-1a growth modifiers, primary screen, strain RM11-1a, OD600, basal, 24 h (AID 1177); settings: OD600, 24 h, higher = more signal, called active from +8 up or from −8 down;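 further: cultures grown under basal conditions with no added stressor; test concentration not given here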
[17] = E. coli acrAB mutant growth effects, primary screen, E. coli filamentation inducers, strain DRC39, OD650, 24 h (AID 1178); settings: higher = more signal, called active from +8 up or from −8 down;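 further: growth measured as culture turbidity by optical density at 650 nm; test concentration not given here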
[18] = E. coli acrAB mutant growth effects, primary screen, E. coli filamentation inducers, strain DRC39, OD650, 48 h (AID 1179);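 further: screen aims at cell division blockers that make cells filament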; settings: E. coli DRC39 delta-acrAB growth, higher = more signal, called active from +8 up or from −8 down
[19] = RPMI8226 myeloma cell viability, profiling panel, resazurin fluorescence, basal, 24 h, PK04 Diversity Set (AID 1180); settings: higher = more signal;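 further: RPMI8826 multiple myeloma cell line at 5000 cells per well; test concentration not given here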
[20] = target: E3 ubiquitin-protein ligase XIAP (Homo sapiens) (UniProt P98170); test: XIAP binders, primary screen, biophysical, small-molecule microarray, fluorescence 635 nm (AID 1181); settings: small-molecule microarray binding, higher = more signal;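 further: score merges 667 nm emission and signal to noise over triplicate slides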
E3 ubiquitin-protein ligase XIAP (Homo sapiens), sequence (P98170 whole entry, looked up): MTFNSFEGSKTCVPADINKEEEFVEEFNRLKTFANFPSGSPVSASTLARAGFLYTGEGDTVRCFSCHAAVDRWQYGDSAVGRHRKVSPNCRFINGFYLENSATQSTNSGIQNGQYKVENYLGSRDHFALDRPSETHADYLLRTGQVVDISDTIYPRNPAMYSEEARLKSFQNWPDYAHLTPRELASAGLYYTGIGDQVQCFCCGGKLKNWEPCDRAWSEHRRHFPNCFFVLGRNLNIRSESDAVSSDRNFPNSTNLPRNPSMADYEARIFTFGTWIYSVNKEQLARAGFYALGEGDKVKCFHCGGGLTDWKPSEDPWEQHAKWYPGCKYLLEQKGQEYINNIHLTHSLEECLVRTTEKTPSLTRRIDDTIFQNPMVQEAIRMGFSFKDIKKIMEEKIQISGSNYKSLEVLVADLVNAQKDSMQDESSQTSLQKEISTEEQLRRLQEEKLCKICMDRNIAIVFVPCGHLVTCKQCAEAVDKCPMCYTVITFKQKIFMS

SMILES	z-score [1]	z-score [2]	z-score [3]	z-score [4]	z-score [5]	z-score [6]	z-score [7]	z-score [8]	z-score [9]	z-score [10]	z-score [11]	z-score [12]	z-score [13]	composite z-score [14]	z-score [15]	z-score [16]	z-score [17]	z-score [18]	z-score [19]	composite z-score [20]
O=C1c2ccccc2C(=O)C2CC([C@H]3Oc4ccccc4S(=O)(=O)N4CCC[C@@H]34)=CCC12 (stereo not given in full)	0.242	0.703	1.13	-2.53	-0.0759	0.786	0.0775 (inactive)	-0.667	-0.852	0.178 (inactive)	0.0623	-2.32 (inactive)	-0.583 (inactive)	0.0834 (inactive)	-0.246 (inactive)	-0.841 (inactive)	1.96 (inactive)	0.34 (inactive)	0.183	0.0374
COCCCNC(=O)[C@]1(Cc2ccccc2CN=[N+]=[N-])N=C(c2ccc(OCCCO)cc2)O[C@@H]1c1ccccc1CN=[N+]=[N-]	-0.386	0.0035	-0.918	-2.79	-4.22	1.31	-0.907 (inactive)	-1.18	-1.73	-0.241 (inactive)	-0.504	0.409 (inactive)	-2.2 (inactive)	0.502 (inactive)	1.29 (inactive)	-0.605 (inactive)	0.445 (inactive)	0.0972 (inactive)	-2.03	0.0427
O=C1N(Cc2ccccc2)c2ccccc2[C@H]2OC(c3ccc(OCCCO)cc3)=N[C@@]12CCS(=O)(=O)c1ccccc1	-0.737	0.899	-0.117	-0.641	-1.43	0.291	0.605 (inactive)	-0.497	-0.0454	-0.725 (inactive)	-0.362	1.21 (inactive)	-0.56 (inactive)	0.876 (inactive)	1.47 (inactive)	2.68 (inactive)	0.244 (inactive)	-0.939 (inactive)	-0.509	0.12
COC(=O)[C@@]1(Cc2ccc(F)cc2)[C@@H]2[C@@H](CC(=O)[C@H]2CC(=O)C(=O)N2CCCC2)CN1C(=O)c1ccccc1	-0.974	-0.0508	-0.191	-2	-1.73	0.129	-1.52 (inactive)	-0.96	-1.25	-0.919 (inactive)	-0.572	0.508 (inactive)	-1.78 (inactive)	-0.238 (inactive)	1.03 (inactive)	0.23 (inactive)	-1.25 (inactive)	-0.212 (inactive)	-3.35	-0.0553
CO[C@H]1O[C@H](CO)[C@@H](OC(=O)Nc2cccc(F)c2)[C@H](OC(=O)Nc2ccc3c(c2)OCO3)[C@H]1OC(=O)Nc1ccc2c(c1)OCO2	-0.598	0.424	-1.86	-1.17	-2.11	-0.216	0.712 (inactive)	-0.313	-0.0179	-1.14 (inactive)	-0.252	1.55 (inactive)	-1.53 (inactive)	-0.222 (inactive)	1.38 (inactive)	1.48 (inactive)	1.49 (inactive)	0.378 (inactive)	-1.89	0.652
C[N+](C)(C)CCCC[C@@H]1NC(=O)[C@@H]2C[C@H](C(=O)O)[C@H](c3cccc(OCCO)c3)N2C1=O	1.58	0.185	0.403	0.305	0.367	2.43	0.204 (inactive)	0.423	0.17	1.13 (inactive)	0.72	-0.219 (inactive)	0.838 (inactive)	0.284 (inactive)	-0.351 (inactive)	-0.126 (inactive)	1.13 (inactive)	1.36 (inactive)	0.826	-0.131
O=C(O)[C@]1(CCS(=O)(=O)c2ccccc2)N=C(c2ccc(OCCCO)cc2)O[C@@H]1c1ccccc1	0.195	0.103	0.296	-1.2	1.18	-0.509	-0.372 (inactive)	-0.928	0.0474	0.704 (inactive)	0.93	-0.334 (inactive)	0.716 (inactive)	-0.295 (inactive)	-1.3 (inactive)	-0.707 (inactive)	1.92 (inactive)	0.815 (inactive)	0.314	-0.0988
COCCOC(=O)N1C(=O)[C@@]2(c3ccccc31)[C@H](c1ccccc1OCCO)N1[C@H](c3ccccc3)[C@H](c3ccccc3)OC(=O)[C@H]1[C@@H]2C(=O)N1CCc2cc(OC)c(OC)cc2C1	-0.322	1.09	-0.628	-1.87	-1.49	0.822	0.977 (inactive)	-0.337	-0.582	-0.395 (inactive)	-0.413	1.99 (inactive)	0.181 (inactive)	0.301 (inactive)	1.96 (inactive)	3.06 (inactive)	-1.29 (inactive)	-1.3 (inactive)	0.186	-0.146
CC(C)c1ccc(NN2C(C(O)c3ccccn3)C=CC3C(=O)N(c4ccccc4)C(=O)C32)cc1 (stereo not given)	-0.381	-0.696	-0.293	0.741	-0.712	-0.357	-1.17 (inactive)	-0.597	-0.729	-0.943 (inactive)	-0.981	-0.147 (inactive)	-1.17 (inactive)	1.87 (inactive)	0.0895 (inactive)	1.92 (inactive)	0.235 (inactive)	0.0644 (inactive)	-0.698	-0.0559
